Results as given in PubChem BioAssay AID1159580 (chemical genetic matrix, 2015).
“And” between values parts separate entries of the source, which are not always exact repeats. Identical values can stand only once. Among all 5,500 compounds or so, about 2,000 (36%) were called active. Roughly 18% stayed inconclusive and do not appear here. Cut-off read from the data, not from the text of the source: active = normalized growth mostly below about 0.91 (no sharp cut-off); inconclusive = no clear call, values can overlap the other calls; inactive = mostly above about 0.92. Some of the results follow.

Assay: chemical genetic growth profiling, strain panel (AID 1159580);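 note: tested at 20 µM; growth read once vehicle control cultures reached saturation at 30 °C; 1 = growth at the plate median or of vehicle wells; lower values mean less growth of the strain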
Details: S. cerevisiae deletion strains, growth OD

Measured: normalized growth

CC(=O)O[C@H]1CC[C@]2(C)C3CC[C@@]4(C)C(CC5O[C@@]6(CCC(C)CO6)[C@@H](C)C54)C3CC[C@@H]2C1 (stereo not given in full)
inactive: locus YAL021C, strain ccr4, stronger effect = lower value 1.02 | locus YAL026C, strain drs2, stronger effect = lower value 1.02 | locus YAL030W, strain snc1, stronger effect = lower value 1.01 | locus YBL061C, strain skt5, stronger effect = lower value 1.01 | locus YBR009C, strain hhf1, stronger effect = lower value 1.03 | locus YBR021W, strain FUR4, stronger effect = lower value 0.996 | locus YBR023C, strain chs3, stronger effect = lower value 1.01 | locus YBR171W, strain sec66, stronger effect = lower value 1.03 | locus YBR229C, strain ROT2, stronger effect = lower value 0.99 | locus YBR231C, strain swc5, stronger effect = lower value 1 | locus YBR279W, strain paf1, stronger effect = lower value 1.01 | locus YCL011C, strain gbp2, stronger effect = lower value 1 | locus YCL016C, strain dcc1, stronger effect = lower value 1.01 | locus YCL029C, strain bik1, stronger effect = lower value 0.993 | locus YCL069W, strain vba3, stronger effect = lower value 1.02 | locus YCR088W, strain abp1, stronger effect = lower value 1.02 | locus YDL005C, strain med2, stronger effect = lower value 1.03 | locus YDL035C, strain GPR1, stronger effect = lower value 1.03 | locus YDL040C, strain nat1, stronger effect = lower value 1 | locus YDL074C, strain BRE1, stronger effect = lower value 1.02 | locus YDL101C, strain DUN1, stronger effect = lower value 0.986 | locus YDL185W, strain tfp1, stronger effect = lower value 0.986 | locus YDL192W, strain arf1, stronger effect = lower value 0.997 | locus YDR001C, strain nth1, stronger effect = lower value 1.01 | locus YDR069C, strain doa4, stronger effect = lower value 1.01 | locus YDR101C, strain arx1, stronger effect = lower value 0.992 | locus YDR137W, strain rgp1, stronger effect = lower value 1.04 | locus YDR159W, strain sac3, stronger effect = lower value 1.01 | locus YDR162C, strain NBP2, stronger effect = lower value 1.02 | locus YDR195W, strain ref2 1.03 | locus YDR297W, strain sur2, stronger effect = lower value 1 | locus YDR318W, strain mcm21, stronger effect = lower value 0.997 | locus YDR334W, strain swr1, stronger effect = lower value 1.03 | locus YDR335W, strain msn5, stronger effect = lower value 1.02 | locus YDR388W, stronger effect = lower value 0.991 | locus YDR392W, strain spt3, stronger effect = lower value 1.03 | locus YDR502C, strain sam2, stronger effect = lower value 0.977 | locus YEL003W, strain gim4, stronger effect = lower value 1.03 | locus YEL037C, strain rad23, stronger effect = lower value 1.02 | locus YEL061C, strain CIN8 (second series), stronger effect = lower value 1.05 | locus YEL061C, strain CIN8, stronger effect = lower value 1 | locus YER015W, strain faa2, stronger effect = lower value 1.01 | locus YER016W, strain bim1, stronger effect = lower value 1 | locus YER110C, stronger effect = lower value 0.991 | locus YER111C, strain swi4, stronger effect = lower value 1.02 | locus YER155C, strain BEM2 (second series), stronger effect = lower value 1.04 | locus YER155C, strain BEM2, stronger effect = lower value 0.975 | locus YER167W, strain BCK2, stronger effect = lower value 0.998 | locus YFR010W, strain ubp6, stronger effect = lower value 1.01 | locus YGL078C, strain dbp3, stronger effect = lower value 0.98 | locus YGL167C, strain pmr1, stronger effect = lower value 1 | locus YGL173C, strain kem1, stronger effect = lower value 1.01 | locus YGL227W, strain vid30, stronger effect = lower value 1.02 | locus YGL240W, strain doc1, stronger effect = lower value 1.02 | locus YGL248W, strain PDE1, stronger effect = lower value 0.985 | locus YGL253W, strain hxk2, stronger effect = lower value 1.01 | locus YGR135W, strain pre9, stronger effect = lower value 0.97 | locus YGR229C, strain SMI1, stronger effect = lower value 1.08 | locus YGR252W, strain gcn5, stronger effect = lower value 0.949 | locus YHR013C, strain ard1, stronger effect = lower value 1.01 | locus YHR027C, strain rpn1, stronger effect = lower value 1.02 | locus YHR030C, strain SLT2, stronger effect = lower value 0.989 and 0.998 | locus YHR079C, strain IRE1 (second series), stronger effect = lower value 0.989 | locus YHR079C, strain IRE1, stronger effect = lower value 1.01 | locus YHR094C, strain hxt1, stronger effect = lower value 0.996 | locus YHR129C, strain ARP1, stronger effect = lower value 0.996 | locus YHR142W, strain chs7, stronger effect = lower value 1.03 | locus YHR200W, strain rpn10, stronger effect = lower value 0.989 | locus YIL066C, strain RNR3, stronger effect = lower value 1.01 | locus YIL073C, strain SPO22, stronger effect = lower value 1.06 | locus YIL125W, strain kgd1, stronger effect = lower value 1 | locus YIR030C, strain dcg1, stronger effect = lower value 0.992 | locus YJL092W, strain hpr5, stronger effect = lower value 1.03 | locus YJL095W, strain BCK1 (second series), stronger effect = lower value 1 | locus YJL095W, strain BCK1, stronger effect = lower value 0.987 and 1.01 | locus YJL115W, strain asf1, stronger effect = lower value 1.01 | locus YJL129C, strain trk1, stronger effect = lower value 1.03 | locus YJL134W, strain LCB3, stronger effect = lower value 0.987 | locus YJL154C, strain vps35, stronger effect = lower value 1.01 | locus YJL164C, strain tpk1, stronger effect = lower value 1.01 | locus YJL166W, strain qcr8, stronger effect = lower value 1.01 | locus YJL168C, strain set2, stronger effect = lower value 0.993 | locus YJL187C, strain SWE1 (second series), stronger effect = lower value 0.975 | locus YJL187C, strain SWE1, stronger effect = lower value 1.01 | locus YJR043C, strain POL32, stronger effect = lower value 1.01
